Most compounds without a hit are left out; they make up all but 6.9% or so of the library.
S-ASM inh: blocks human secretory acid sphingomyelinase; 0.006% of 340,000 active; placental ASM, HMU-PC fluorogenic substrate, 60 min; P17405; Potency, µM (doses to about 57.5 µM), for inactives: top-dose activity change, negative = inhibition, hits mostly inhibitors; also: potency is read from the fitted curve at half-maximal effect
Target sequence (P17405 47-631 limits assumed): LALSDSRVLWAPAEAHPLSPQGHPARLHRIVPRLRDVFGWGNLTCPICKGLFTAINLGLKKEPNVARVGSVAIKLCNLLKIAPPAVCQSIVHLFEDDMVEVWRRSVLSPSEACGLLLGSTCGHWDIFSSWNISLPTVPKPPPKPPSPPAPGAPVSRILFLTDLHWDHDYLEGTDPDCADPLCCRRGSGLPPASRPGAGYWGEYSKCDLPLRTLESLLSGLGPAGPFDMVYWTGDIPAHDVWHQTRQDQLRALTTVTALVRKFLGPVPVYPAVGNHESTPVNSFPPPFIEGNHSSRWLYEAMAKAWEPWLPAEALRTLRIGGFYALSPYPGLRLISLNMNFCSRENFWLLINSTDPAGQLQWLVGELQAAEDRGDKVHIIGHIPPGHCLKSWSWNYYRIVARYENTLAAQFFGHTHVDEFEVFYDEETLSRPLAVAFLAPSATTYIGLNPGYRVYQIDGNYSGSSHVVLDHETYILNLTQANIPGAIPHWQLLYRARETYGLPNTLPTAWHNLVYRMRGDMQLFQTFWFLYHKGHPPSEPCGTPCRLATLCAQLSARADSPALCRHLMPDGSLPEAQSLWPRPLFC
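qHTS format. ASM enzyme prepared from human placenta hydrolyses the fluorogenic substrate HMU-PC0 (9 uM final) over 60 min at 37 °C after a 10 min compound preincubation.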
KB-3-1 cytotox: kills parental KB-3-1 adenocarcinoma cells. KB-3-1 viability, CellTiter-Glo ATP luminescence, 72 h. 1.4% of 400,000 active. Potency, µM (series often up to 46.1 µM), most hits filed as cytotoxic; also: potency is read from the fitted curve at half-maximal effect; % is scaled to controls: 0 for no effect and ±100 for the full control effect; nearly all actives have a fitted effect of over 60% in size
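Parental KB-3-1 viability, qHTS format: 72 h compound exposure, 37 °C; CellTiter-Glo; media-only wells and DMSO plates as controls; concentration-effect fits on corrected data.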
MCF10A rerep: induces DNA re-replication in MCF 10a normal breast cells | MCF 10A DNA re-replication, Hoechst nuclear intensity, 48 h | Potency, µM (top dose mostly 46.1 µM), for the others: at the highest dose activity, positive = re-replication, actives largely listed as activators | 2.9% of 350,000 active; also: potency is read from the fitted curve at half-maximal effect; % of control where 0% means no effect; nearly all actives have a fitted effect of over 50% in size
SW480 rereplic: DNA re-replication induction in SW480 cells; SW480 DNA re-replication, Hoechst DNA content imaging, 48 h; Potency, µM (titrated, usually from 46.1 µM), for inactives: at the highest dose re-replication activation, actives largely listed as activators; 1.8% of 340,000 active; AID 624297; also: potency is read from the fitted curve at half-maximal effect; % of control where 0% means no effect; nearly all actives have a fitted effect of over 55% in size
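Image-based read-out: total Hoechst fluorescence of nuclei (405 nm excitation, 500-530 nm emission), with hits raising the fraction of high-intensity nuclei. SW480 colon cells incubated 48 hr with compounds at 37 C.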
KB-V1 cytotox: KB-V1 MDR subline cytotoxicity; KB-V1 MDR cells viability, CellTiter-Glo, 72 h; Potency, µM (doses to about 46.1 µM), most hits filed as cytotoxic; 3.4% of 400,000 active; also: potency is read from the fitted curve at half-maximal effect; % is scaled to controls: 0 for no effect and ±100 for the full control effect; nearly all actives have a fitted effect of over 60% in size
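Cells of the MDR subline KB-V1 are plated, dosed with compound at multiple concentrations, and incubated 72 h at 37 degrees C; CellTiter-Glo is then added and luminescence read after 10 min.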
Giardia killer: Giardia lamblia killing | Giardia lamblia trophozoite viability | activity change, % at 7.66 µM, hits read low | 0.15% of 340,000 active; in the data active = activity change below about -80%; inconclusive = between about -30% and that limit;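 also: parasites exposed to compound for two days anaerobically before the ATP read; % is scaled to controls: 0 for no effect and ±100 for the full control effect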
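Trophozoites 100 cells/well + cpd; 48 hrs, 37 deg C, anaerobic. ATPLite 1-Step added, 15-30 min RT, luminescence read (ATP-based viability).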
Active calls of the source: *; i = inactive; ? = inconclusive; . = no result shown; [ ] = dose if it differs, or a comment. Unless noted, calls follow the shape of the dose curve; as a rule, active = well fitted curve in the direction sought with a large enough effect; inconclusive = small, poorly fitted or top-dose-only effect, or another doubt; inactive = no such curve, though single readings can be large; an effect the other way counts as inactive or inconclusive.

SMILES | S-ASM inh | KB-3-1 cytotox | MCF10A rerep | SW480 rereplic | KB-V1 cytotox | Giardia killer
CCOc1ccccc1NC(=O)c1ccc2[nH]c(C)c(C)c2c1 | 20% | i | ? | 23µM* | i | -16
CC(=O)C(N=Nc1ccccc1)(Sc1nnc(-c2ccccc2)n1-c1ccccc1)C(=O)Nc1ccccc1 (centres undefined) | -10% | i | 6% | 5% | i | -2
CN1CCN(c2ccc([N+](=O)[O-])cc2C(=O)N2CCCCC2)CC1 | -7% | i | 19% | 1% | i | -13
CCOC(=O)c1c(-c2ccccc2)csc1NC(=O)c1ccc(S(=O)(=O)N2CCOCC2)cc1 | 8% | i | 12µM* | ? | i | -11
COC(=O)c1c(-c2ccccc2)csc1NC(=O)CSc1ncnc2sc(C)c(C)c12 | -1% | i | -6% | 3% | 12µM* | -19
CCN(CC)c1ccc2c(C)c(Cl)c(=O)oc2c1 | i | i | 4.1µM* | ? | i | 2
O=C(CNS(=O)(=O)c1ccccc1)NCC(=O)N1CCCCC1 | 6% | i | -11% | -10%[9.22 µM] | i | 16
O=C(CSc1nnc(Cn2nnc3ccccc32)o1)N(Cc1ccc(Cl)cc1)c1ccccc1 | -10% | 13µM* | -15% | 3% | i | -14
COc1ccc(CC(=O)Nc2ccc(S(=O)(=O)NC(C)C)cc2)cc1 | 0% | i | 0% | -8% | 16µM* | -18
Cc1cc2c(cc1C)C(c1ccccc1OC(C)C)CC(=O)N2 (centres undefined) | -1% | 5.8µM* | 1.5µM* | 5.2µM* | ? | -17
CCn1c2ccccc2c2cc(NC(=O)c3ccc(Br)o3)ccc21 | -17% | i | ? | 0% | i | 12
COC(=O)c1[nH]c2c(c1C)C(=O)CC(c1ccc(OC)c(OC)c1)C2 (centres undefined) | 0% | i | -3% | -5% | i | -3
O=C(Nc1ccc(F)cc1)Nc1ccccc1NS(=O)(=O)c1cccs1 | -3% | i | 7% | 4% | i | -1
CCN(C[C@H]1N[C@@](C)(C(=O)OC)[C@H]2C(=O)N(Cc3ccccc3)C(=O)[C@@H]12)C(=O)c1ccccc1 | -7% | i | 1% | 1% | i | 19
O=C(COc1ccc(Br)cc1Cl)NC(=O)NC1CCCC1 | -2% | i | 0% | 0% | i | -10
COCCNc1nc(Nc2ccc(C)cc2C)c2sccc2n1 | . | 5.2µM* | . | . | 5.2µM* | .
COC(=O)c1sc2ccccc2c1-n1cccc1C(=O)C(=O)Nc1ccccc1 | -11% | ? | 22% | 7% | i | -1
CCc1ccc(OCc2ccc(C(=O)NCc3ccccn3)o2)cc1 | -1% | i | 26% | 4% | i | -5
COC(=O)c1ccc(COc2ccc(/C=C(\C#N)c3nc4ccccc4[nH]3)cc2OC)o1 | 15% | i | ? | 5% | ? | 17
COc1ccc(-c2n[nH]c3c2CN(C(=O)c2ccc(OC)c(OC)c2)CC3)cc1 | 0% | 7.3µM* | 21µM* | ? | ? | 19
CCc1cccc(NC(=O)C2CCN(S(=O)(=O)c3cccs3)CC2)c1 | -4% | i | -4% | 0% | i | 11
O=C(Nc1cc(-c2nc3ccccc3o2)ccc1Cl)c1sc2c([N+](=O)[O-])cccc2c1Cl | . | i | . | . | i | .
Cc1ccc(Nc2nc(NCC3CCCO3)nc(N)c2[N+](=O)[O-])cc1 (centres undefined) | 1% | i | 12% | 29% | 21µM* | 26
CCCN(CCC)S(=O)(=O)c1ccc(C(=O)Nc2nc3c(s2)CCc2ccccc2-3)cc1 | 66% | 9.2µM* | -8% | 21% | i | -4
CCC(=O)N1CCc2cc(S(=O)(=O)N(CC)c3cccc(C)c3)ccc21 | 4% | i | 18% | -8% | i | 2
SMILES | S-ASM inh | KB-3-1 cytotox | MCF10A rerep | SW480 rereplic | KB-V1 cytotox | Giardia killer
O=C(COc1ccc(F)cc1)OCc1cc(=O)n2nc(-c3cccs3)sc2n1 | . | i | . | . | i | .
CNc1c(Br)cc(C(O)C2=CCc3ccccc32)cc1Br (centres undefined) | . | i | . | . | i | .
Cc1ccc(-c2nc3c4ccccc4ccn3c2Cc2ccsc2)cc1 | . | i | . | . | i | .
Cc1cccc(NC(=O)CN(CC2CCCO2)C(=O)c2oc3ccccc3c2C)c1C (centres undefined) | -1% | i | ? | 6% | i | 1
CCOC(=O)/C(C#N)=C/c1cn(CCOc2ccc(OC)cc2)c2ccccc12 | 3% | i | 16µM* | 4% | i | -11
O=C(NNC(=O)c1cccc2ccccc12)c1ccc(-c2ccccc2)cc1 | 1% | ? | ? | -1% | ? | 25
CCOC(=O)c1[nH]c(C)c(CCC(=O)NC(C)c2ccccc2)c1C (centres undefined) | . | i | . | . | ? | .

Compound activity (PubChem)
